# Bioassay records: PubChem, National Center for Advancing Translational Sciences (NCATS)
# PLK1 PBD block = PLK1 (human) polo-box domain binding inhibition | P53350 | Plk1 PBD binding of FITC phosphopeptide, fluorescence polarization | Potency, µM, for inactives: max response, negative = inhibition, actives largely listed as inhibitors | hit rate 2.8% among 360,000 | AID 720504; also: potency is read from the fitted curve at half-maximal effect; series mostly up to about 57 µM; % is scaled to controls: 0 for no effect and ±100 for the full control effect; nearly all actives have a fitted effect of over 65% in size
# WRN helicase inh = inhibitors of human WRN helicase | Q14191 | WRN helicase unwinding, fluorescent forked duplex, kinetic | Potency, µM (titrated, usually from 114 µM), without a hit: top-dose activity change, negative = inhibition, actives largely listed as inhibitors | hit rate 0.46% among 360,000 | AID 651768; also: potency is read from the fitted curve at half-maximal effect; % is scaled to controls: 0 for no effect and ±100 for the full control effect; nearly all actives have a fitted effect of over 55% in size
# Target sequence (Q14191 whole entry, looked up): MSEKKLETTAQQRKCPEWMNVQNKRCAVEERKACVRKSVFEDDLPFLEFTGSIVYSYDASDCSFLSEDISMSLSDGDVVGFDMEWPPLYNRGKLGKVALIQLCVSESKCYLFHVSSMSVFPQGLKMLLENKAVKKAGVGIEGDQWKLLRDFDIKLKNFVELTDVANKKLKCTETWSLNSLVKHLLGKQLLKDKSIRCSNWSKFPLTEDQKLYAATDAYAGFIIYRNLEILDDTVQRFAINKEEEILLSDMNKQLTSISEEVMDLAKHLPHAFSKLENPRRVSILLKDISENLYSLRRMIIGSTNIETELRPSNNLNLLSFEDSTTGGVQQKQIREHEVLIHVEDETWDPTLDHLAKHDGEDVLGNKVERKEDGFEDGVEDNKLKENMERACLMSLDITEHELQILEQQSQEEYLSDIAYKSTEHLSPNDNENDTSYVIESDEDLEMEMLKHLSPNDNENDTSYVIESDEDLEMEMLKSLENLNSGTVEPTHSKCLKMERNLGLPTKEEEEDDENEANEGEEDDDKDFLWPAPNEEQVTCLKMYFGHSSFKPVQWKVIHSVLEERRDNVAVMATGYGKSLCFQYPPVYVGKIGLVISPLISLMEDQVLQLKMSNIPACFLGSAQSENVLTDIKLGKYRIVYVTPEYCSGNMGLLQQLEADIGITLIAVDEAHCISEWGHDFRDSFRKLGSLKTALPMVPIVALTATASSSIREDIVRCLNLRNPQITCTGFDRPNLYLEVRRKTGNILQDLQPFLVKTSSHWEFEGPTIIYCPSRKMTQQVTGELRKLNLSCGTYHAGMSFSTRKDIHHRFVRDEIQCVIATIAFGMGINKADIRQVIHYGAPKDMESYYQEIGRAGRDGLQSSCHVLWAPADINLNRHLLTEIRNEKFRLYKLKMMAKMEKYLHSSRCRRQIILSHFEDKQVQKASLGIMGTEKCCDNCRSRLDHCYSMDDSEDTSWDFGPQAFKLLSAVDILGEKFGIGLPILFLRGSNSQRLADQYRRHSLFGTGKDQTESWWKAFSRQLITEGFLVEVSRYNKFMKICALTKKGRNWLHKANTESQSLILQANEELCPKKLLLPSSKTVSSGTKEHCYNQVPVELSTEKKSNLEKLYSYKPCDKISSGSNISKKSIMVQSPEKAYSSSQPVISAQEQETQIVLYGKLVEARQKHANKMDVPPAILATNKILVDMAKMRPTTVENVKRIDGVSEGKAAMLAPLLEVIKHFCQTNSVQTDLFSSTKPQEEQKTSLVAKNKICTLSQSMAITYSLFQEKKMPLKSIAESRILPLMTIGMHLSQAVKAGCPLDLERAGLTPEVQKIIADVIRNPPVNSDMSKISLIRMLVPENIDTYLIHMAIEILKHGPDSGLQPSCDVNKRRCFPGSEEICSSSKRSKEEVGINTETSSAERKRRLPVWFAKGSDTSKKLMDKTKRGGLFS
#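 Primary qHTS, 1536-well format. 20 nM WRN + compound, 15 min RT; start with 100 nM forked fluorophore/quencher duplex, 2 mM ATP (final); kinetic read ex 525/em 598 nm.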
# TCR activator = activates T cell receptor signaling | primary human leukocytes, anti-CD3, IL-2 HTRF, 48 h | Potency, µM (top dose mostly 9.22 µM), for the others: top-dose activation of IL-2 secretion, most hits filed as activators | 330,000 tested, under 10 active; also: % of control where 0% means no effect
#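 Human primary leukocytes + a-CD3 beads + cpd, 48 hr; IL-2 in supernatant by HTRF (ex 320nm / em 665nm). No co-stimulatory signal supplied.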
# VDR inh = vitamin D3 receptor (human) inhibition; Potency, µM, inactives show max response, negative = inhibition, actives largely listed as inhibitors; hit rate 0.93% among 400,000; VDR-SRC2-3 peptide fluorescence polarization, 2 h; P11473; also: potency is read from the fitted curve at half-maximal effect; % is scaled to controls: 0 for no effect and ±100 for the full control effect
#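 The screen uses fluorescence polarization to detect compounds that interfere with recruitment of the SRC2-3 coactivator peptide to VDR; plates are read after 2 h at room temperature.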
# FEN1 inhibitor = inhibitors of human flap endonuclease 1 | Potency, µM (doses to about 114 µM), for inactives: at the top dose activity change, negative = inhibition, most hits filed as inhibitors | P39748 | Recombinant FEN1 flap cleavage, fluorescence, 15 min | hit rate 0.35% among 390,000; also: potency is read from the fitted curve at half-maximal effect; % is scaled to controls: 0 for no effect and ±100 for the full control effect; nearly all actives have a fitted effect of over 65% in size
#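 With each library titrated from low to high concentration, compounds met 10 nM FEN1 for 15 min at room temperature before 50 nM substrate was added; readings at 0 and 15 min fed four-parameter Hill curve fits.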
# PI5P4K alpha inh = blocks human PI5P4K alpha kinase activity; PI5P4Kalpha enzyme, ADP-Glo luminescence, 60 min; hits give low values; max response, %; hit rate 1.2% among 330,000; AID 652105; active = max response of -50% or lower; inconclusive = between -30% and -50%; inactive = -30% or higher; also: value at the top dose of about 77 µM; % is scaled to controls: 0 for no effect and ±100 for the full control effect
#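 Human PI5P4Kalpha with substrate in 0.038 M HEPES pH 7.4, 0.28 mM EGTA, 0.1% CHAPS, 5% DMSO; reaction started with 5 microM ATP (final), 60 min at room temperature. ADP formed read by ADP-Glo luminescence.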
# VDR confirm = inhibits human vitamin D receptor, primary hit validation; hit rate 89% among 840; shares compounds with VDR inh; Potency, µM, hits mostly inhibitors; VDR-coactivator inhibition assay, qHTS confirmation; also: potency is read from the fitted curve at half-maximal effect
# VDR FP = VDR (human) coactivator binding inhibition, fluorescein polarization | shares compounds with VDR inh | VDR-coactivator binding, fluorescein fluorescence polarization | Potency, µM (highest dose often 57.1 µM), inactives show top-dose activity change, negative = inhibition, actives largely listed as inhibitors | hit rate 48% among 840; also: potency is read from the fitted curve at half-maximal effect
# VDR bla reporter = confirmation of human vitamin D receptor inhibitors in reporter cells | Potency, µM (top dose mostly 46.1 µM), for inactives: top-dose activity change, negative = inhibition, usual class: inhibitors | shares compounds with VDR inh | hit rate 23% among 840 | VDR beta-lactamase reporter cells, FRET ratio; cells co-treated with VDR agonist LG190178; also: potency is read from the fitted curve at half-maximal effect; % is scaled to controls: 0 for no effect and ±100 for the full control effect
# VDR viability = cytotoxic in counter-screen for VDR inhibitors; cytotoxicity counter-screen, cell viability, qHTS; shares compounds with VDR inh; Potency, µM (doses to about 48.3 µM), inactives show at the top dose activity change, negative = cytotoxicity, usual class: cytotoxic; hit rate 18% among 840;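 also: potency is read from the fitted curve at half-maximal effect; plate controls were DMSO for no effect and high-concentration cycloheximide for full effect; nearly all actives have a fitted effect of over 75% in size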
# * = called active by the depositor; ? = inconclusive; · = not tested or not shown; [ ] = remark or other dose. The list is not random: actives were taken first. Their share in the collection is about 3.7%. Unless noted, calls follow the shape of the dose curve; as a rule, active = well fitted curve in the direction sought with a large enough effect; inconclusive = small, poorly fitted or top-dose-only effect, or another doubt; inactive = no such curve, though single readings can be large; an effect the other way counts as inactive or inconclusive.
SMILES,PLK1 PBD block,WRN helicase inh,TCR activator,VDR inh,FEN1 inhibitor,PI5P4K alpha inh,VDR confirm,VDR FP,VDR bla reporter,VDR viability
COC1=C(c2ccccc2)C(=O)c2ccccc2C1=O,?,-28.3%,-3.2%[46.1 µM],-20.2%,-18.8%,3.4,·,·,·,·
O=C1OC(NC(=O)c2ccccc2)C(n2cc(CO)nn2)=C1Cl (stereo unspecified),9.47µM*,50.1µM*,-4.6%,39.8µM*,0.4%,?,?,?,9.9%,24.4%
COC(=O)CN1CCC(=O)c2ccccc2S1(=O)=O,·,·,·,-21.0%,-2.0%,·,·,·,·,·
FC(F)(F)c1cccc(Sc2nc(-c3ccccc3)nnc2C(F)(F)F)c1,-21.4%,-19.5%,-0.8%,31.6µM*,-9.9%,1.8,15*,?,?,?
COc1cc(C2Oc3ccccc3C=C2[N+](=O)[O-])cc(OC)c1OC (stereo unspecified),4.23µM*,-1.1%,-5.3%,22.4µM*,?,-1.9,16.8*,?,?,?
CCSc1ncc(Cl)c(C(=O)Nc2c(C(=O)Nc3ccc(Cl)cc3)oc3ccccc23)n1,·,·,·,5.8%,21.7%,·,·,·,·,·
O=C1[C@@H]2C[C@@H]3C[C@H]1C[C@@](O)(C3)C2,·,·,·,9.4%,·,·,·,·,·,·
CCOC(=O)N1CCC(NC(=O)c2ccc3c(c2)N(Cc2ccc(Cl)cc2)C(=O)c2ccccc2S3=O)CC1 (stereo unspecified),·,·,·,-4.7%,7.8%,·,·,·,·,·
Cc1cccc2c1NC(=O)/C2=C\C(=O)c1cccs1,-27.3%,-16.0%,0.0%,?,-15.8%,-17.0,6.31*,8.91µM*,23.1µM*,29.9µM*
CN1CCN(c2ncnc3ccc(-c4cccnc4)cc23)CC1,·,·,·,0.7%,·,·,·,·,·,·
CCc1ccc(-n2nc3cc(C)c(N)cc3n2)cc1,?,-11.4%,3.4%,?,-5.2%,-4.0,7.08*,12.6µM*,1.4%,3.7%
CCCOC(=O)c1c(NC(=O)C2CCCO2)sc(C(=O)OC)c1C (stereo unspecified),9.47µM*,-15.1%,0.4%[46.1 µM],79.4µM*,-0.4%,-21.8,23.8*,?,-5.4%,13.2%
O=C(/C=C/c1c(F)cccc1Cl)c1ccc(F)cc1,?,-19.3%,0.5%,44.7µM*,-11.4%,18.6,10.6*,8.91µM*,28.9%,-16.6%
CC(C)(C)C(=O)Nc1ccc2c(c1)C(=O)C(=O)c1ccccc1-2,·,·,·,8.91µM*,?,·,1.26*,1µM*,4.11µM*,5.97µM*
COc1ccc(C(Nc2cc(C)ccn2)c2ccc3ccc(C)nc3c2O)cc1 (stereo unspecified),15µM*,-7.8%,6.6%,?,5.2%,-15.5,6.31*,3.55µM*,2.2%,7.8%
CCOC(=O)c1ccc(CN(Cc2ccc(F)cc2)S(=O)(=O)c2cc(C(=O)Nc3ccccc3CC)ccc2F)cc1,·,·,·,4.5%,11.5%,·,·,·,·,·
O=C(O)c1ccc(/C=C2\COc3ccccc3C2=O)cc1,-19.2%,?,-8.5%,20µM*,0.9%,-12.8,21.2*,22.4µM*,?,?
C=CCC(O)(C#Cc1ccccc1)c1ccccc1 (stereo unspecified),·,·,·,2.5%,·,·,·,·,·,·
O=S(=O)(/N=C(/Sc1ccccc1)c1ccccc1)c1ccc(Cl)cc1,·,·,·,50.1µM*,-10.2%,·,7.08*,15.8µM*,-1.7%,?
